target: Large ribosomal subunit protein eL14A (UniProt P36105); experiment: cross-link between two proteins; cross-linking mass spectrometry
Sequence (P36105 whole entry): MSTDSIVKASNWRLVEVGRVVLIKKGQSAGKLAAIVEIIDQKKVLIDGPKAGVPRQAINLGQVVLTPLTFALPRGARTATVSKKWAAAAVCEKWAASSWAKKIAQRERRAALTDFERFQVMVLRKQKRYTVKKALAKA

Chain of Large ribosomal subunit protein eL32, P38061 (P38061 whole entry): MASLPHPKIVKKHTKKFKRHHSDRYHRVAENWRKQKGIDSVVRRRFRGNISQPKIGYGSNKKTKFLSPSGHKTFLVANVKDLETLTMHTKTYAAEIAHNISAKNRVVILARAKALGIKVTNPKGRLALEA
Chain of Large ribosomal subunit protein uL13A, P26784 (P26784 whole entry): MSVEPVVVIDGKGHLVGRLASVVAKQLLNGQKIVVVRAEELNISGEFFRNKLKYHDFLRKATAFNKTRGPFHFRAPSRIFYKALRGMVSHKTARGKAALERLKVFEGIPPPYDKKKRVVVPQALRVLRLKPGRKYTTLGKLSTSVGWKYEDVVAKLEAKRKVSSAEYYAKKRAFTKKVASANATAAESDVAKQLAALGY
Chain of Large ribosomal subunit protein uL13B, P26785 (P26785 whole entry): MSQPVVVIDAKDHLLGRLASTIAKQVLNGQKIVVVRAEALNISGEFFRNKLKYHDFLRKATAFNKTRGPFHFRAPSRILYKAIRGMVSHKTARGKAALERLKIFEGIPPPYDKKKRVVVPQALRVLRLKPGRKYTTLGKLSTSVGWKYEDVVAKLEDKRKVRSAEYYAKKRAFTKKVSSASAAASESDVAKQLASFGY

Listed as a hit, yes:
Large ribosomal subunit protein uL13A, P26784
Large ribosomal subunit protein uL13B, P26785
Large ribosomal subunit protein uL30A, P05737

target: Ribosome biogenesis protein ALB1 (UniProt P47019); experiment: as above
Sequence (P47019 whole entry): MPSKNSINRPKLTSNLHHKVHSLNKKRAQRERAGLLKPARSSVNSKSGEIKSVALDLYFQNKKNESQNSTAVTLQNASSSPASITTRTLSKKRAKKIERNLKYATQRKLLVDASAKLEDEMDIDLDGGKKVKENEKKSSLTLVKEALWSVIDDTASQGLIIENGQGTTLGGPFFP

Listed as a hit, yes:
Large ribosomal subunit protein eL32, P38061
Large ribosomal subunit protein eL6B, P05739
Large ribosomal subunit protein uL24A, P05743

— PMC6579518
